This is part of a sample that, as a whole, favours compounds with a hit. Of some 79,000 tested, about 15% had one in any assay. The source made the active and inactive calls. Cut-off read from the data, not from the text of the source: active = growth inhibition above about 70%; inactive = the rest.
How the values were obtained:
[1] = NCI Yeast Anticancer Drug Screen. Data for the rad52 strain (AID 147);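 note: 0% = growth of vehicle-treated control cultures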; settings: S. cerevisiae rad52 mutant growth inhibition, hits give high values
How it was run: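 Screen used a yeast mutant impaired in DNA repair. After compound exposure, growth was measured. Values reflect inhibition compared with vehicle-treated cells.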

[2] = NCI Yeast Anticancer Drug Screen. Data for the wt1 strain (AID 149);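 note: 0% = growth of vehicle-treated wt1 cultures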; settings: S. cerevisiae wt1 strain (SPY 50644) growth inhibition, hits give high values
How it was run: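 Using yeast strain wt1, compound-induced growth inhibition was determined against vehicle-treated cultures.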

[3] = NCI Yeast Anticancer Drug Screen. Data for the rad50 strain (AID 155);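 note: 0% = growth of vehicle-only cultures of the same strain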; settings: S. cerevisiae rad50 strain growth inhibition, hits give high values
How it was run: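 Relative growth inhibition (compound vs vehicle) was measured in yeast with a defined repair-gene alteration.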

[4] = NCI Yeast Anticancer Drug Screen. Data for the mec2-1 strain (AID 157); settings: S. cerevisiae mec2-1 strain, hits give high values
How it was run: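 Readout is yeast growth inhibition, normalised to vehicle-treated controls, in the mec2-1 strain exposed to compound.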

[5] = NCI Yeast Anticancer Drug Screen. Data for the rad14 strain (AID 159);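 note: 0% = growth of vehicle-treated control cultures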; settings: S. cerevisiae rad14 strain growth inhibition, hits give high values
How it was run: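 Screen for anticancer potential: a yeast strain altered in DNA damage repair is grown with compound, and reduced growth is quantified against vehicle controls.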

[6] = NCI Yeast Anticancer Drug Screen. Data for the sgs1 mgt1 strain (AID 161);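 note: 0% = growth of cultures given vehicle only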; settings: S. cerevisiae sgs1 mgt1 strain, hits give high values
How it was run: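 Percent growth inhibition was derived by comparing compound-exposed mutant yeast with vehicle-exposed cultures. The strain carries alterations in DNA damage repair.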

[7] = NCI Yeast Anticancer Drug Screen. Data for the CLN2oe strain (AID 163);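 note: 0% = growth of vehicle-only control cultures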; settings: S. cerevisiae CLN2oe strain, hits give high values
How it was run: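 Values reflect how much compound exposure reduced yeast growth, referenced to vehicle-exposed cells. Assay organism is a strain with a defined genetic change affecting cell-cycle control.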

[8] = NCI Yeast Anticancer Drug Screen. Data for the cln2 rad14 strain (AID 165);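 note: 0% = growth equal to vehicle treated cultures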; settings: S. cerevisiae cln2 rad14 strain, hits give high values
How it was run: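 Relative to vehicle controls, growth inhibition of compound-treated cln2 rad14 yeast was recorded.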

[9] = NCI Yeast Anticancer Drug Screen. Data for the bub3 strain (AID 167); settings: S. cerevisiae bub3 mutant strain, hits give high values
How it was run: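 Screening used yeast with an engineered genetic alteration affecting cell cycle control. Compound-exposed cultures were compared with vehicle cultures, and reduced growth was taken as inhibition.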

[10] = NCI Yeast Anticancer Drug Screen. Data for the wt2 strain (AID 169);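 note: 0% = growth of vehicle-treated yeast cultures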; settings: S. cerevisiae wt2 strain growth inhibition, hits give high values
How it was run: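 Values express reduction in yeast growth under compound treatment, referenced to vehicle-treated cells.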

[11] = NCI Yeast Anticancer Drug Screen. Data for the mlh1 strain (AID 171);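 note: 0% = growth of vehicle-treated control cultures of the same strain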; settings: S. cerevisiae mlh1 strain growth inhibition, hits give high values
How it was run: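 Steps: expose the defined-mutant yeast strain to compound; expose a parallel culture to vehicle; measure growth; express compound effect as inhibition relative to the vehicle culture.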

[12] = NCI Yeast Anticancer Drug Screen. Data for the sgs1 strain (AID 173);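 note: 0% = growth of vehicle-only control cultures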; settings: S. cerevisiae sgs1 mutant, hits give high values
How it was run: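 Treat defined-mutant yeast with compound; measure growth; calculate inhibition relative to vehicle-treated cells.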

[13] = NCI Yeast Anticancer Drug Screen. Data for the mlh1 rad18 strain (AID 175); settings: S. cerevisiae mlh1 rad18 strain growth inhibition, hits give high values
How it was run: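 Test agents were incubated with a yeast strain of defined genotype (DNA damage repair defect). Inhibition of growth was derived by comparison with vehicle-exposed cultures.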

[14] = NCI Yeast Anticancer Drug Screen. Data for the rad18 strain (AID 177); settings: S. cerevisiae rad18 mutant growth inhibition, hits give high values
How it was run: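 A genetically defined yeast mutant impaired in DNA damage repair was treated with test compounds, then its growth was measured against cultures receiving vehicle alone.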

[15] = at 5.0 µM (retest, dose inferred, filed as 0.5)
[16] = at 50.0 µM (retest, dose inferred, filed as 5.0)

Measured: growth inhibition

CC1=COC2=C(C)C(=O)C(=O)c3c(C)ccc1c32
active: [1]; at 100.0 µM 93% | [2]; at 33.0 µM 77% | [2]; at 100.0 µM 96% | [3]; at 33.0 µM 85% | [3]; at 50.0 µM 88.3% | [3]; at 100.0 µM 93% | [4]; at 33.0 µM 80% | [4]; at 50.0 µM 89.2% | [4]; at 100.0 µM 95% | [5]; at 33.0 µM 79% | [5]; at 100.0 µM 95% | [6]; at 50.0 µM 77.5% | [7]; at 33.0 µM 77% | [7]; at 100.0 µM 95% | [8]; at 50.0 µM 77.8% | [9]; at 3.7 µM 70% | [9]; [15] 77% | [9]; at 11.0 µM 84% | [9]; at 33.0 µM 91% | [9]; [16] 82% | [9]; at 50.0 µM 81% | [9]; at 100.0 µM 93% | [10]; at 100.0 µM 91% | [11]; at 33.0 µM 82% | [11]; at 100.0 µM 94% | [12]; at 33.0 µM 80% | [12]; at 100.0 µM 94% | [13]; [16] 71% | [13]; at 50.0 µM 80% | [14]; at 33.0 µM 79% | [14]; at 100.0 µM 93%
inactive: [1]; at 1.2 µM 20% | [1]; at 3.7 µM 23% | [1]; at 11.0 µM 30% | [1]; at 33.0 µM 68% | [2]; at 1.2 µM 30% | [2]; at 3.7 µM 38% | [2]; at 11.0 µM 45% | [3]; at 1.2 µM 34% | [3]; at 3.7 µM 39% | [3]; [15] 25% | [3]; at 11.0 µM 53% | [3]; [16] 47% | [4]; at 1.2 µM 43% | [4]; at 3.7 µM 40% | [4]; [15] 36% | [4]; at 11.0 µM 48% | [4]; [16] 59% | [5]; at 1.2 µM 10% | [5]; at 3.7 µM 17% | [5]; at 11.0 µM 20% | [6]; [15] 51% | [6]; [16] 67% | [7]; at 1.2 µM 37% | [7]; at 3.7 µM 44% | [7]; at 11.0 µM 36% | [8]; [15] 16% | [8]; [16] 32% | [9]; at 1.2 µM 67% | [10]; at 1.2 µM -19% | [10]; at 3.7 µM -18% | [10]; at 11.0 µM -19% | [10]; at 33.0 µM 6% | [11]; at 1.2 µM 25% | [11]; at 3.7 µM 27% | [11]; at 11.0 µM 47% | [12]; at 1.2 µM 23% | [12]; at 3.7 µM 29% | [12]; at 11.0 µM 35% | [13]; [15] 5% | [14]; at 1.2 µM -3% | [14]; at 3.7 µM 18% | [14]; at 11.0 µM 30%

— PubChem BioAssay (NCI)
